Source: PubChem BioAssay AID1159580 (chemical genetic matrix, 2015)
Where “and” joins values, the source holds several entries; their conditions need not be identical. Equal entries are not always repeated. Among all 5,500 compounds or so, about 2,000 (36%) were called active. Another 18% or so got no clear call; they are omitted. No stated cut-off is given here; in the data, active means normalized growth mostly below about 0.91 (no sharp cut-off); inconclusive means no clear call, values can overlap the other calls; inactive means mostly above about 0.92. Some of the results follow.

Test: chemical genetic growth profiling, strain panel (AID 1159580);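 further: tested at 20 µM; growth read once vehicle control cultures reached saturation at 30 °C; 1 = growth at the plate median or of vehicle wells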
Details: S. cerevisiae deletion strains, growth OD

Measured: normalized growth

CCCCCc1c2c(cc(O)c1C(=O)O)OC(=O)c1c(cc(OC)cc1C(=O)CCCC)O2
inactive: locus YAL021C, strain ccr4, stronger effect = lower value 0.954 | locus YAL026C, strain drs2, stronger effect = lower value 1.01 | locus YAL030W, strain snc1, stronger effect = lower value 0.993 | locus YBL061C, strain skt5, stronger effect = lower value 0.999 | locus YBR009C, strain hhf1, stronger effect = lower value 1.01 | locus YBR021W, strain FUR4, stronger effect = lower value 1.02 | locus YBR023C, strain chs3, stronger effect = lower value 1 | locus YBR171W, strain sec66, stronger effect = lower value 1 | locus YBR229C, strain ROT2, stronger effect = lower value 0.935 | locus YBR231C, strain swc5, stronger effect = lower value 0.988 | locus YBR279W, strain paf1, stronger effect = lower value 1.01 | locus YCL011C, strain gbp2, stronger effect = lower value 0.997 | locus YCL016C, strain dcc1, stronger effect = lower value 0.994 | locus YCL029C, strain bik1, stronger effect = lower value 0.989 | locus YCL069W, strain vba3, stronger effect = lower value 1.03 | locus YCR088W, strain abp1, stronger effect = lower value 1 | locus YDL005C, strain med2, stronger effect = lower value 0.977 | locus YDL035C, strain GPR1, stronger effect = lower value 0.945 | locus YDL040C, strain nat1, stronger effect = lower value 0.994 | locus YDL074C, strain BRE1, stronger effect = lower value 0.982 | locus YDL101C, strain DUN1, stronger effect = lower value 0.998 | locus YDL185W, strain tfp1, stronger effect = lower value 0.968 | locus YDL192W, strain arf1, stronger effect = lower value 0.968 | locus YDR001C, strain nth1, stronger effect = lower value 1 | locus YDR069C, strain doa4, stronger effect = lower value 0.985 | locus YDR101C, strain arx1, stronger effect = lower value 0.961 | locus YDR137W, strain rgp1, stronger effect = lower value 0.941 | locus YDR150W, strain NUM1, stronger effect = lower value 0.99 | locus YDR159W, strain sac3, stronger effect = lower value 0.994 | locus YDR162C, strain NBP2, stronger effect = lower value 0.955 | locus YDR195W, strain ref2 0.977 | locus YDR297W, strain sur2, stronger effect = lower value 0.995 | locus YDR318W, strain mcm21, stronger effect = lower value 0.99 | locus YDR334W, strain swr1, stronger effect = lower value 1.01 | locus YDR335W, strain msn5, stronger effect = lower value 1 | locus YDR388W, stronger effect = lower value 0.997 | locus YDR392W, strain spt3, stronger effect = lower value 0.988 | locus YDR502C, strain sam2, stronger effect = lower value 1.03 | locus YEL003W, strain gim4, stronger effect = lower value 1.01 | locus YEL037C, strain rad23, stronger effect = lower value 1.01 | locus YEL061C, strain CIN8 (second series), stronger effect = lower value 1.02 | locus YER015W, strain faa2, stronger effect = lower value 1 | locus YER016W, strain bim1, stronger effect = lower value 0.989 | locus YER110C, stronger effect = lower value 0.973 | locus YER111C, strain swi4, stronger effect = lower value 0.995 | locus YER155C, strain BEM2 (second series), stronger effect = lower value 0.998 | locus YER155C, strain BEM2, stronger effect = lower value 1.01 | locus YER167W, strain BCK2, stronger effect = lower value 0.985 | locus YFR010W, strain ubp6, stronger effect = lower value 1 | locus YGL078C, strain dbp3, stronger effect = lower value 0.977 | locus YGL086W, strain mad1, stronger effect = lower value 1 | locus YGL167C, strain pmr1, stronger effect = lower value 0.977 | locus YGL173C, strain kem1, stronger effect = lower value 0.991 | locus YGL227W, strain vid30, stronger effect = lower value 1.03 | locus YGL240W, strain doc1, stronger effect = lower value 0.964 | locus YGL248W, strain PDE1, stronger effect = lower value 0.99 | locus YGL253W, strain hxk2, stronger effect = lower value 1.01 | locus YGR135W, strain pre9, stronger effect = lower value 1.04 | locus YGR252W, strain gcn5, stronger effect = lower value 1.01 | locus YHR013C, strain ard1, stronger effect = lower value 0.989 | locus YHR027C, strain rpn1, stronger effect = lower value 1.01 | locus YHR030C, strain SLT2, stronger effect = lower value 0.961 | locus YHR079C, strain IRE1 (second series), stronger effect = lower value 0.988 | locus YHR079C, strain IRE1, stronger effect = lower value 0.959 | locus YHR094C, strain hxt1, stronger effect = lower value 0.983 | locus YHR129C, strain ARP1, stronger effect = lower value 0.993 | locus YHR142W, strain chs7, stronger effect = lower value 1.02 | locus YHR200W, strain rpn10, stronger effect = lower value 0.987 | locus YIL066C, strain RNR3, stronger effect = lower value 0.978 | locus YIL073C, strain SPO22, stronger effect = lower value 0.97 | locus YIL125W, strain kgd1, stronger effect = lower value 0.991 | locus YIR030C, strain dcg1, stronger effect = lower value 0.986 | locus YJL092W, strain hpr5, stronger effect = lower value 1.01 | locus YJL095W, strain BCK1 (second series), stronger effect = lower value 0.997 | locus YJL095W, strain BCK1, stronger effect = lower value 1.06 and 0.972 | locus YJL115W, strain asf1, stronger effect = lower value 0.982 | locus YJL129C, strain trk1, stronger effect = lower value 1.02 | locus YJL134W, strain LCB3, stronger effect = lower value 0.977 | locus YJL154C, strain vps35, stronger effect = lower value 0.996 | locus YJL164C, strain tpk1, stronger effect = lower value 0.995 | locus YJL166W, strain qcr8, stronger effect = lower value 0.979 | locus YJL168C, strain set2, stronger effect = lower value 0.991 | locus YJL187C, strain SWE1 (second series), stronger effect = lower value 1.01 | locus YJL187C, strain SWE1, stronger effect = lower value 1 | locus YJR043C, strain POL32, stronger effect = lower value 0.941 | locus YJR066W, strain TOR1, stronger effect = lower value 0.961 | locus YJR075W, strain HOC1, stronger effect = lower value 0.993 | locus YKL009W, strain mrt4, stronger effect = lower value 0.971 | locus YKL068W, stronger effect = lower value 0.995 | locus YKL085W, strain MDH1 (second series), stronger effect = lower value 0.995 | locus YKL085W, strain MDH1, stronger effect = lower value 0.995 | locus YKL160W, strain elf1, stronger effect = lower value 1.01 | locus YKR001C, strain vps1, stronger effect = lower value 0.985 | locus YKR026C, strain gcn3, stronger effect = lower value 0.998 | locus YKR091W, strain srl3, stronger effect = lower value 0.997 | locus YLL001W, strain dnm1, stronger effect = lower value 1.01 | locus YLL026W, stronger effect = lower value 0.995 | locus YLL041C, strain sdh2, stronger effect = lower value 0.986 | locus YLR027C, strain aat2, stronger effect = lower value 1.01 | locus YLR039C, strain RIC1, stronger effect = lower value 0.955 | locus YLR058C, strain SHM2, stronger effect = lower value 0.97 | locus YLR102C, strain apc9, stronger effect = lower value 0.979 | locus YLR113W, strain HOG1, stronger effect = lower value 0.929 | locus YLR221C, strain rsa3, stronger effect = lower value 0.99 | locus YLR258W, strain gsy2, stronger effect = lower value 1.01 | locus YLR262C, strain YPT6 (second series), stronger effect = lower value 0.993 | locus YLR262C, strain YPT6, stronger effect = lower value 0.967 | locus YLR268W, strain sec22, stronger effect = lower value 0.972 | locus YLR320W, strain mms22, stronger effect = lower value 0.979 | locus YLR342W, strain FKS1, stronger effect = lower value 0.981 | locus YLR357W, strain rsc2, stronger effect = lower value 0.923 | locus YLR370C, strain arc18, stronger effect = lower value 0.997 | locus YLR371W, strain rom2, stronger effect = lower value 0.981 | locus YLR384C, strain iki3, stronger effect = lower value 0.995 | locus YLR418C, strain cdc73, stronger effect = lower value 1.04 | locus YML016C, strain PPZ1, stronger effect = lower value 0.96 | locus YML032C, strain rad52, stronger effect = lower value 0.996 | locus YML120C, strain ndi1, stronger effect = lower value 0.995 | locus YML124C, strain tub3, stronger effect = lower value 0.995 | locus YMR058W, strain fet3, stronger effect = lower value 0.987 | locus YMR078C, strain ctf18, stronger effect = lower value 0.983 | locus YMR125W, strain sto1, stronger effect = lower value 0.996 | locus YMR129W, stronger effect = lower value 1.01 | locus YMR205C, strain PFK2, stronger effect = lower value 0.992 | locus YMR223W, strain ubp8, stronger effect = lower value 1.01 | locus YMR231W, strain pep5, stronger effect = lower value 0.994 | locus YMR307W, strain GAS1, stronger effect = lower value 1.03 | locus YNL067W, strain RPL9B, stronger effect = lower value 0.999 | locus YNL071W, strain lat1, stronger effect = lower value 1 | locus YNL153C, strain GIM3, stronger effect = lower value 1.02 | locus YNL183C, strain NPR1, stronger effect = lower value 0.937 | locus YNL209W, strain ssb2, stronger effect = lower value 1.01 | locus YNL233W, strain BNI4, stronger effect = lower value 1.03 | locus YNL248C, strain rpa49, stronger effect = lower value 0.993 | locus YNL250W, strain rad50, stronger effect = lower value 0.991 | locus YNL271C, strain bni1, stronger effect = lower value 0.99 | locus YNL298W, strain CLA4, stronger effect = lower value 0.959 | locus YNL307C, strain MCK1, stronger effect = lower value 1 | locus YNL322C, strain KRE1 (second series), stronger effect = lower value 0.998 | locus YNL322C, strain KRE1, stronger effect = lower value 0.986 | locus YNR049C, strain mso1, stronger effect = lower value 0.982 | locus YNR052C, strain pop2, stronger effect = lower value 1.01 | locus YOL012C, strain htz1 1.1 | locus YOL147C, strain pex11, stronger effect = lower value 0.993 | locus YOR001W, strain rrp6, stronger effect = lower value 1 | locus YOR061W, strain CKA2, stronger effect = lower value 0.942 | locus YOR069W, strain VPS5, stronger effect = lower value 0.993 | locus YOR070C, strain gyp1, stronger effect = lower value 0.999 | locus YOR080W, strain dia2, stronger effect = lower value 0.99 | locus YOR083W, strain WHI5, stronger effect = lower value 0.991 | locus YOR106W, strain vam3, stronger effect = lower value 0.995 | locus YOR136W, strain idh2, stronger effect = lower value 1 | locus YOR144C, strain elg1, stronger effect = lower value 0.983 | locus YOR184W, strain ser1, stronger effect = lower value 0.951 | locus YOR231W, strain MKK1, stronger effect = lower value 0.983 | locus YOR265W, strain rbl2, stronger effect = lower value 0.991 | locus YOR270C, strain vph1, stronger effect = lower value 1.02 | locus YOR290C, strain snf2, stronger effect = lower value 1.02 | locus YOR316C, strain cot1, stronger effect = lower value 1 | locus YPL051W, strain arl3, stronger effect = lower value 1 | locus YPL078C, strain atp4, stronger effect = lower value 0.992 | locus YPL106C, strain sse1, stronger effect = lower value 0.951 | locus YPL240C, strain hsp82, stronger effect = lower value 0.998 | locus YPL241C, strain CIN2, stronger effect = lower value 0.991 | locus YPL256C, strain CLN2, stronger effect = lower value 0.989 | locus YPR119W, strain clb2, stronger effect = lower value 1 | locus YPR141C, strain kar3, stronger effect = lower value 0.987 | locus YPR163C, strain tif3, stronger effect = lower value 0.984 | locus YPR167C, strain met16, stronger effect = lower value 1 | strain wtn01, stronger effect = lower value 0.96
